High-throughput results from PubChem.
Mito fusion yeast: inhibitors of mitochondrial division or activators of mitochondrial fusion; S. cerevisiae fusion-defective mutant growth rescue, CellTiterGlo 48 h; Potency, µM (top dose mostly 46.1 µM), inactives show at the top dose growth rescue (activation), hits mostly activators; 320,000 compounds, 0.23% hits; AID 485298; also: % of control where 0% means no effect; nearly all actives have a fitted effect of over 45% in size
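S. cerevisiae fusion-defective temperature-sensitive mutants (e.g. fzo1-1, mgm1-5) grown 48 h at 37C in YPEG (ethanol/glycerol non-fermentable) medium with 23 nl compound per well; growth rescue read as CellTiterGlo luminescence.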
Abeta rescue: A-beta toxicity reversal in yeast; Potency, µM (top dose mostly 46.1 µM), most hits filed as activators; yeast expressing A-beta42, growth rescue, OD600, 48 h; response scale: 0% DMSO, 100% iron-clioquinol control; AID 1347071; 410,000 compounds, 0.063% hits; also: nearly all actives have a fitted effect of over 55% in size
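Yeast growth medium received pinned compounds, then yeast cells expressing toxic A-beta were added; plates incubated at 30 C for 48 hr. Growth read as absorbance at 600 nm, normalized to DMSO and equimolar FeCl3 plus clioquinol controls.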
FUS suppressor: suppressors of FUS proteinopathy in yeast | Potency, µM (series often up to 76.6 µM), most hits filed as activators | 390,000 compounds, 0.24% hits | S. cerevisiae FUS-expressing, growth rescue, OD600, 24 h;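 also: plate controls were DMSO vehicle for no effect and reference control for full effect; nearly all actives have a fitted effect of over 55% in size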
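Toxicity suppression screen in FUS-yeast. Cells induced with 2% galactose, starting OD 0.005, treated 24hr at 30C with compounds at multiple final concentrations; growth by OD600.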
aSyn yeast inh: alpha-synuclein toxicity inhibition in yeast. Potency, µM (top dose mostly 46.1 µM), for inactives: top-dose growth rescue (activation), most hits filed as activators. 370,000 compounds, 0.14% hits. Yeast expressing alpha-synuclein, growth rescue, BacTiter-Glo, 24 h; also: % of control where 0% means no effect; nearly all actives have a fitted effect of over 65% in size
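Rescue of yeast growth: cells expressing toxic alpha-synuclein, induced in galactose at OD600 0.02, incubated with compound 24 h at 30 C. ATP luminescence quantified growth; inhibitors of toxicity appear as activators.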
TDP-43 yeast inh: inhibitors of TDP-43 toxicity in yeast. TDP-43 expressing yeast growth rescue, BacTiter-Glo, 24 h. AID 652104. Potency, µM (titrated, usually from 46.1 µM), for inactives: at the highest dose growth rescue (activation), actives largely listed as activators. 410,000 compounds, 1.8% hits; also: % of control where 0% means no effect; nearly all actives have a fitted effect of over 50% in size
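Galactose-induced TDP-43 yeast, OD600=0.02, compound pinned; 24 hr, 30 deg C; BacTiter-Glo luminescence for growth. Inhibitors of TDP-43 toxicity read as activators.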
Starred values were filed as active, the others as inactive; ! = not active in a repeat; [ ] = dose if it differs, or a comment. Shown are actives, neighbours in structure and some others; about 2.2% of the full set was active somewhere. Calls follow the shape of the dose curve; as a rule, active = well fitted curve in the direction sought with a large enough effect; inconclusive = small, poorly fitted or top-dose-only effect, or another doubt; inactive = no such curve, though single readings can be large; an effect the other way counts as inactive or inconclusive. Potency is read from the fitted curve at half-maximal effect.

For COc1ccc(-c2ccc(C(=O)NCc3ccncc3)c3occc23)c(C)c1 the results were Abeta rescue inactive, FUS suppressor inactive, aSyn yeast inh 16% and TDP-43 yeast inh 15%.
Screening O=C(CCCC(=O)OCC(Cl)=C(Cl)Cl)Nc1cccc2ccccc12 returned Mito fusion yeast 8%, Abeta rescue inactive, FUS suppressor inactive, aSyn yeast inh -5% and TDP-43 yeast inh 20%.
Screening Cc1cc(C)c2c(c1)/C(=C/C(=O)c1ccc(Br)s1)C(=O)N2 returned Mito fusion yeast 0%, Abeta rescue inactive, FUS suppressor inconclusive, aSyn yeast inh -7% and TDP-43 yeast inh 18µM*.
For O=[N+]([O-])c1ccc(CNc2cccc(Cl)c2)s1 the results were Mito fusion yeast 3%, Abeta rescue inactive, FUS suppressor inactive, aSyn yeast inh inconclusive and TDP-43 yeast inh 18µM*.
CCOC(=O)c1ccc(S(=O)(=O)N2CCN(CC(O)COc3cccc(C(C)=O)c3)CC2)cc1 (stereo not given) was read as Mito fusion yeast -7%, Abeta rescue inactive, FUS suppressor inactive, aSyn yeast inh -26% and TDP-43 yeast inh -25%.
For O=C(CCNc1cc(Cl)cc(Cl)c1)c1ccco1 the results were Mito fusion yeast -10%, Abeta rescue inactive, FUS suppressor inactive, aSyn yeast inh 16% and TDP-43 yeast inh 16µM*.
CCN(CC)S(=O)(=O)c1ccc2c(c1)N(CC(=O)Nc1ccc(OC)cc1)C(=O)CS2 was read as Abeta rescue inactive, FUS suppressor inactive and TDP-43 yeast inh 12%.
Screening O=S(=O)(/N=C(/NS(=O)(=O)c1ccccc1)c1ccccc1)c1ccccc1 returned Mito fusion yeast -5%, Abeta rescue inactive, FUS suppressor inactive, aSyn yeast inh 2% and TDP-43 yeast inh 11%.
`Cc1ccccc1-c1cc(C(=O)Nc2sc(C)c(C)c2C(N)=O)c2ccccc2n1` gave Mito fusion yeast 17%, Abeta rescue inactive, FUS suppressor inactive, aSyn yeast inh -18% and TDP-43 yeast inh 22µM*.
For CC1(C)CCC2=C(O1)c1ccccc1C(=O)C2=O the results were Mito fusion yeast 5% and aSyn yeast inh inconclusive.
Screening CCc1ccc(N(CC(=O)NC(C)(C)C)C(=O)CCC(=O)Nc2ccccn2)cc1 returned Mito fusion yeast 1%, Abeta rescue inactive, FUS suppressor inactive, aSyn yeast inh 11% and TDP-43 yeast inh 15%.
FC(F)(F)c1nc(-c2cccs2)ncc1-c1nnnn1-c1ccc(Cl)cc1 was read as Mito fusion yeast 2%, Abeta rescue inactive, FUS suppressor inactive, aSyn yeast inh -4% and TDP-43 yeast inh 3%.
CCOC(=O)c1c(-c2ccc(C)cc2)csc1NC(=O)CCN1CC(C)OC(C)C1 (stereo not given) was read as Mito fusion yeast 13µM*, Abeta rescue inactive, aSyn yeast inh 9% and TDP-43 yeast inh 0%.
For Cc1ccc(C(=O)c2cc3c(cc2[N+](=O)[O-])OCCO3)cc1 the results were Mito fusion yeast -6%, Abeta rescue inactive, FUS suppressor inactive, aSyn yeast inh -7% and TDP-43 yeast inh 13µM*.
Screening Cc1ccc(-c2nc(=Nc3c(C)cc(C)cc3C)sn2-c2ccccc2)cc1 returned aSyn yeast inh -45%.
`COc1cccc(C(=O)Nc2c(C(=O)NC(C)(C)C)oc3ccccc23)c1` gave Abeta rescue inactive, FUS suppressor inactive and TDP-43 yeast inh 18µM*.
For S=c1nc(C2CCCCC2)n(-c2ccccc2)[nH]1 the results were Mito fusion yeast 9%, Abeta rescue 13µM*, FUS suppressor inactive, aSyn yeast inh -4% and TDP-43 yeast inh 3%.
Screening Cc1cc(C(=O)N2CCC2(C)C(=O)Nc2ccc3[nH]ncc3c2)nn1C (stereo not given) returned Abeta rescue inactive, FUS suppressor inactive, aSyn yeast inh -14% and TDP-43 yeast inh 8%.
Screening CCc1nnc2c3ccccc3nc(Nc3ccc(C(C)=O)cc3)n12 returned Abeta rescue inactive, FUS suppressor inactive and TDP-43 yeast inh inconclusive.
`O=C(CCN1C(=O)c2ccccc2C1=O)N1CCN(c2ccccc2)CC1` gave Mito fusion yeast 1%, Abeta rescue inactive, FUS suppressor inactive, aSyn yeast inh 0% and TDP-43 yeast inh -18%.
`CC(O)(c1ccccc1)c1nc(-c2cccc(F)c2)cs1` (stereo not given) gave Abeta rescue inactive, FUS suppressor inactive, aSyn yeast inh 19% and TDP-43 yeast inh 0%.
For COc1ccccc1Nc1nc(Cl)nc(NC(C)(C)C)n1 the results were Mito fusion yeast 6%, Abeta rescue inactive, FUS suppressor inactive, aSyn yeast inh 0% and TDP-43 yeast inh 22µM*.
CC(C)COc1ccc(-c2nn(-c3ccccc3)cc2CO)cc1 was read as Mito fusion yeast -41%, Abeta rescue inactive, FUS suppressor inactive, aSyn yeast inh 4% and TDP-43 yeast inh 28µM*.
`O=C1CC(N2CCC(O)(c3ccc(Br)cc3)CC2)C(=O)N1c1ccc(Cl)cc1` (stereo not given) gave Mito fusion yeast -2%, Abeta rescue inactive, aSyn yeast inh 14% and TDP-43 yeast inh -41%.
For CC1C(=O)N(Cc2cn(Cc3ccco3)nn2)CCS(=O)(=O)N1Cc1ccc(-c2ccccc2C(F)(F)F)cc1 (stereo not given) the results were Abeta rescue inactive, FUS suppressor inconclusive, aSyn yeast inh inconclusive and TDP-43 yeast inh inconclusive.
COc1ccccc1CNc1ncnc2c1cnn2-c1ccccc1 was read as Mito fusion yeast 14%, Abeta rescue inactive, FUS suppressor inactive, aSyn yeast inh 0% and TDP-43 yeast inh 16µM*.
`Cc1ccc(CNC(=O)C2CCN(S(=O)(=O)c3ccc4c(c3)CCCN4C(=O)C3CCC3)CC2)cc1` gave Abeta rescue inactive, FUS suppressor inactive and TDP-43 yeast inh 3%.
Screening COC(=O)CN(C)C1CC(=O)N(c2ccc(Cl)cc2)C1=O (stereo not given) returned Mito fusion yeast 2%, Abeta rescue inactive, FUS suppressor inactive, aSyn yeast inh 2% and TDP-43 yeast inh 18µM*.
For Cc1c(C(=O)NCc2ccc(Cl)cc2)oc2ccc3c(c12)C(=O)CC(C)(C)O3 the results were Abeta rescue inactive, FUS suppressor inactive and TDP-43 yeast inh 15%.
`CCn1c2ccccc2c2nnc(N3CCN(c4ccc(OC)cc4)CC3)nc21` gave Abeta rescue inactive, FUS suppressor inactive and TDP-43 yeast inh 17%.
Screening CC(=O)C1=C(C)NC(SCC(=O)c2cc(Cl)ccc2Cl)=C(C#N)C1c1ccco1 (stereo not given) returned Mito fusion yeast 23%, Abeta rescue inactive, FUS suppressor 25µM*, aSyn yeast inh -8% and TDP-43 yeast inh -29%.
